# Publication PMC7862700, “An all-to-all approach to the identification of sequence-specific readers for epigenetic DNA modifications on cytosine”
# Experiments:
# Experiment in all cases: DAPPL (digital affinity profiling via proximity ligation, sequencing); 10 mM Tris-HCl pH 7.5, 50 mM NaCl, 1 mM DTT, 4% glycerol, room temperature, 30 min; GST-TFs on glutathione beads, 16-mer random dsDNA library, 0.1% formaldehyde crosslink after washing; high values mean tight binding
# FLI1 = biological target: T1, FLI1 (Homo sapiens, UniProt Q01543 1-452); settings: protein: recombinant; tags: N-terminal GST; dsDNA, one strand shown
# T1 sequence: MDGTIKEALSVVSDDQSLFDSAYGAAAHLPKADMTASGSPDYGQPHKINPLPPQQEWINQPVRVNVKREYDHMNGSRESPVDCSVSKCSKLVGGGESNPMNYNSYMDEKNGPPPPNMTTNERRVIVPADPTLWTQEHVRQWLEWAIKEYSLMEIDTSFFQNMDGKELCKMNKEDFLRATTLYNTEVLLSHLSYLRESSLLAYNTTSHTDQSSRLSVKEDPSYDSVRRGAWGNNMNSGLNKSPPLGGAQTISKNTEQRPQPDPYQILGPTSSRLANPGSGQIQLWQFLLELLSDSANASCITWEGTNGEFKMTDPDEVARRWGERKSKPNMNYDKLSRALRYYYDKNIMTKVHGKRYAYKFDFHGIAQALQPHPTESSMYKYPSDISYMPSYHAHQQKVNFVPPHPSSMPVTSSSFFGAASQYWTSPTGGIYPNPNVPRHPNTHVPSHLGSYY
# Summary of the method: (§1)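 Sequencing on an Illumina NextSeq500 followed washing, crosslinking with 0.1% formaldehyde, proximity ligation (BsaI/T4 ligase, 1 h, 37 °C) and PCR amplification of pools that had been incubated for 30 min at room temperature with 200 nmole of a random double-stranded 16-mer DNA library in Tris/NaCl/DTT/glycerol buffer. Each pool held DNA-barcoded human transcription factors, expressed in yeast as GST fusions and captured on glutathione beads, plus a tag-only sample. Binding signal is a hexamer's read frequency for a factor divided by its frequency in the tag-only sample.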
# ELK1 = biological target: T2, ELK1 (Homo sapiens, UniProt P19419 1-428); settings: protein: recombinant; tags: N-terminal GST; dsDNA, one strand shown
# T2 sequence: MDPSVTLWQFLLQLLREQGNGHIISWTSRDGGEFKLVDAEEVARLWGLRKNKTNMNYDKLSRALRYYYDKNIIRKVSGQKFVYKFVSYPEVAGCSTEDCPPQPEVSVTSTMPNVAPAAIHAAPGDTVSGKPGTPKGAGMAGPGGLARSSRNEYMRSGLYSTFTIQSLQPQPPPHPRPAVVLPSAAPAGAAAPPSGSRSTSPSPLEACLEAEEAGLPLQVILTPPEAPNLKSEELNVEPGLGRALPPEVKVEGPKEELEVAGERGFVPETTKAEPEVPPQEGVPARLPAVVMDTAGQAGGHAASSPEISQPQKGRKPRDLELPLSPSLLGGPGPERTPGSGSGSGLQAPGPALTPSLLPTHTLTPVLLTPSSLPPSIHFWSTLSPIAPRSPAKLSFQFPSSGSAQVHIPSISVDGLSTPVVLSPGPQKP
# Summary of the method: as §1
# GABPA = biological target: T3, GABPA (Homo sapiens, UniProt Q06546 1-454); settings: protein: recombinant; tags: N-terminal GST; dsDNA, one strand shown
# T3 sequence: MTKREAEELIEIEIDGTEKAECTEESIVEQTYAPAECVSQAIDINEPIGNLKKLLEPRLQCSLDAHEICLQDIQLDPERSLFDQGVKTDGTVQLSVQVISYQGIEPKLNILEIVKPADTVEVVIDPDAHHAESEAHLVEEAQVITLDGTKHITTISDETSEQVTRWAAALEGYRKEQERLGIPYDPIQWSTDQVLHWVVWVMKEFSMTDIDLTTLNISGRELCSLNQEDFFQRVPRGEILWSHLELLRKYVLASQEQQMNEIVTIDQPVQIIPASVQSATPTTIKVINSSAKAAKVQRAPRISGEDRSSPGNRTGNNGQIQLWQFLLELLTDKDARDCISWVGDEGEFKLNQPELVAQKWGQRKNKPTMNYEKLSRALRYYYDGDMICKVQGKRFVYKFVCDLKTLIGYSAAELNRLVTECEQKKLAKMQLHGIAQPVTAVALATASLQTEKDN
# Summary of the method: as §1
# ERG = biological target: T4, ERG (Homo sapiens, UniProt P11308 1-479); settings: protein: recombinant; tags: N-terminal GST; dsDNA, one strand shown
# T4 sequence: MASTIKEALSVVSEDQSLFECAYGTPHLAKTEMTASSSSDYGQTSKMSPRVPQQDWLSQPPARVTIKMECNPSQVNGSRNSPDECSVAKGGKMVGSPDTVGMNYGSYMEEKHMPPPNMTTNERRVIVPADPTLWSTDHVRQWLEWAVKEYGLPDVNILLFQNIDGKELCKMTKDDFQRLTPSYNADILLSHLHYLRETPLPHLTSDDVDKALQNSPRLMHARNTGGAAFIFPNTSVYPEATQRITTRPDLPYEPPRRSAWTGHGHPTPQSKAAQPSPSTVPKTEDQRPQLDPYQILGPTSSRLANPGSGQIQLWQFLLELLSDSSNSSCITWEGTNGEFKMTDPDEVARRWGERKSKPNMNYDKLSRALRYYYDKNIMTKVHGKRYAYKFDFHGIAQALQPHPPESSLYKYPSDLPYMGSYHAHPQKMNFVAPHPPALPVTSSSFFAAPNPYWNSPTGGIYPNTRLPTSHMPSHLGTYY
# Summary of the method: as §1
# ELF1 = ELF1 (Homo sapiens, UniProt P32519 1-619); settings: protein: recombinant; tags: N-terminal GST; dsDNA, one strand shown
# Summary of the method: as §1
# EHF = biological target: T5, EHF (Homo sapiens, UniProt Q9NZC4 1-300); settings: protein: recombinant; tags: N-terminal GST; dsDNA, one strand shown
# T5 sequence: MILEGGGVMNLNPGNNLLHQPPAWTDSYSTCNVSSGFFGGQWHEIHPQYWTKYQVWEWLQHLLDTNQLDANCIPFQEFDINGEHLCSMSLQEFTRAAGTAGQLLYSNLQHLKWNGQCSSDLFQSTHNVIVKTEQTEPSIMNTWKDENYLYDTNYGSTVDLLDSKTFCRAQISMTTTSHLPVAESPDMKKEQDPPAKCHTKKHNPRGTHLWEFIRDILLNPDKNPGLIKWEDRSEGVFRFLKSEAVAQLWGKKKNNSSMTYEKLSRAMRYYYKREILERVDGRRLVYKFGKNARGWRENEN
# Summary of the method: as §1
# SPI1 = SPI1 (Homo sapiens, UniProt P17947 1-270); settings: protein: recombinant; tags: N-terminal GST; dsDNA, one strand shown
# Summary of the method: as §1
# SPIB = SPIB (Homo sapiens, UniProt Q01892 1-262); settings: protein: recombinant; tags: N-terminal GST; dsDNA, one strand shown
# Summary of the method: as §1
# ELK3 = biological target: T6, ELK3 (Homo sapiens, UniProt P41970 1-407); settings: protein: recombinant; tags: N-terminal GST; dsDNA, one strand shown
# T6 sequence: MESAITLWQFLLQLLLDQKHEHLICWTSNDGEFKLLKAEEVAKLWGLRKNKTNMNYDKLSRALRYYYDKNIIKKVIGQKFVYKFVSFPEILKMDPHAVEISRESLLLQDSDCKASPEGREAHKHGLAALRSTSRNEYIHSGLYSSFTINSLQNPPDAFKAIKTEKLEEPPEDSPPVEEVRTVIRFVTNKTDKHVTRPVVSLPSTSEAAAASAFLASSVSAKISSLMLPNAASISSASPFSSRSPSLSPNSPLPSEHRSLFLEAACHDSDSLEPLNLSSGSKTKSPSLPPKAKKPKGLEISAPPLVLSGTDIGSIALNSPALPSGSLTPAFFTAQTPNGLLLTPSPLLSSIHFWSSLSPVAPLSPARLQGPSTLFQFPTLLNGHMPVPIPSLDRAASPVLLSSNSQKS
# Summary of the method: as §1
# FEV = biological target: T7, FEV (Homo sapiens, UniProt Q99581 1-238); settings: protein: recombinant; tags: N-terminal GST; dsDNA, one strand shown
# T7 sequence: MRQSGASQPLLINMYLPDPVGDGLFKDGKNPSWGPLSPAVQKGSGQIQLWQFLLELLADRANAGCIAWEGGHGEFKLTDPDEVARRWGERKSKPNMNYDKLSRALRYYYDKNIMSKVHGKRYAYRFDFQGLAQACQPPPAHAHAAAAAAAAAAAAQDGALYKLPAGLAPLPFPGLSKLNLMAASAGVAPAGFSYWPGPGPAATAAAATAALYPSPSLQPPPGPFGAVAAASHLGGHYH
# Summary of the method: as §1
# ETV5 = ETV5 (Homo sapiens, UniProt P41161 1-510); settings: protein: recombinant; tags: N-terminal GST; dsDNA, one strand shown
# Summary of the method: as §1
# HSF1 = HSF1 (Homo sapiens, UniProt Q00613 1-529); settings: protein: recombinant; tags: N-terminal GST; chain copies: 3; dsDNA, one strand shown
# Summary of the method: as §1
# SPIC = biological target: T8, SPIC (Homo sapiens, UniProt Q8N5J4 1-248); settings: protein: recombinant; tags: N-terminal GST; dsDNA, one strand shown
# T8 sequence: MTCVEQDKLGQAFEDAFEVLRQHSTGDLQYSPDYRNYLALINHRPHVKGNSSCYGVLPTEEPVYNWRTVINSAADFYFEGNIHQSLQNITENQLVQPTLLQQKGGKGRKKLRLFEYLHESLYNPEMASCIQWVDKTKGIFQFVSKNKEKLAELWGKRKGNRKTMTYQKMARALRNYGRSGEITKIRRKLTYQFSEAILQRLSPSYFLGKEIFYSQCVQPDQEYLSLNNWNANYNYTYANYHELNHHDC
# Summary of the method: as §1
# ELF4 = ELF4 (Homo sapiens, UniProt Q99607 1-663); settings: protein: recombinant; tags: N-terminal GST; dsDNA, one strand shown
# Summary of the method: as §1
# ELK4 = biological target: T9, ELK4 (Homo sapiens, UniProt P28324-2 1-405); settings: protein: recombinant; tags: N-terminal GST; dsDNA, one strand shown
# T9 sequence: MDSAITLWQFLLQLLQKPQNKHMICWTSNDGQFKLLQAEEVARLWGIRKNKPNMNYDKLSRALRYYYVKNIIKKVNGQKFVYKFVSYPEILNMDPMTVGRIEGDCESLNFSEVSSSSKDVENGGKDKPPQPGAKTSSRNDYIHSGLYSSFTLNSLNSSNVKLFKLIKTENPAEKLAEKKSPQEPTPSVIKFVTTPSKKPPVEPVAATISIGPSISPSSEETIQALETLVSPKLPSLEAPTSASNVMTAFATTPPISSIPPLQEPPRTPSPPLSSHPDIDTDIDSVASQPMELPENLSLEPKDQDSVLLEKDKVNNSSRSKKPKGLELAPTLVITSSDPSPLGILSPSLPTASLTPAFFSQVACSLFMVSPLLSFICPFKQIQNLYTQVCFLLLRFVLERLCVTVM
# Summary of the method: as §1
# ETV2 = biological target: T10, ETV2 (Homo sapiens, UniProt O00321 1-342); settings: protein: recombinant; tags: N-terminal GST; dsDNA, one strand shown
# T10 sequence: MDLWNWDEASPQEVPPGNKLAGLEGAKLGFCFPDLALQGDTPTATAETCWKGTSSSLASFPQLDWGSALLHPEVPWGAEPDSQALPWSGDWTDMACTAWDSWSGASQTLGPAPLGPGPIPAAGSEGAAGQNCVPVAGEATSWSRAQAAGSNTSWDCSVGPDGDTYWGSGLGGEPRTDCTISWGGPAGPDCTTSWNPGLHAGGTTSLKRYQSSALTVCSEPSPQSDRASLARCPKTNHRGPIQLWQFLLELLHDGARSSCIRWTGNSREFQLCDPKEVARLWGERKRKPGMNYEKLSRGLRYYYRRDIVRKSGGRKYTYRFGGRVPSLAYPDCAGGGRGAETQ
# Summary of the method: as §1
# ELF3 = biological target: T11, ELF3 (Homo sapiens, UniProt P78545 1-371); settings: protein: recombinant; tags: N-terminal GST; dsDNA, one strand shown
# T11 sequence: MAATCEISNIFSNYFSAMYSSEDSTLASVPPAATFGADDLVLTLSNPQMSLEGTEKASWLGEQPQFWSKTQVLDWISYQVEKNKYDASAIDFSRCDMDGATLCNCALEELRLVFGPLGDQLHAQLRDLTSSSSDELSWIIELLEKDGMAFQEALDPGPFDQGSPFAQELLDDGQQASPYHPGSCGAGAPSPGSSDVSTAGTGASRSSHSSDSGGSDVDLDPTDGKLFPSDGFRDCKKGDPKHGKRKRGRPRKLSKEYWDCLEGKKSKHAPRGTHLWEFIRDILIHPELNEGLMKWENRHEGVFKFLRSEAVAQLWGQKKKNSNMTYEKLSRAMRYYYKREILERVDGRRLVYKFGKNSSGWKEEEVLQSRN
# Summary of the method: as §1
# CRX = CRX (Homo sapiens, UniProt O43186 1-299); settings: protein: recombinant; tags: N-terminal GST; dsDNA, one strand shown
# Summary of the method: as §1
# ETV1 = ETV1 (Homo sapiens, UniProt P50549 1-477); settings: protein: recombinant; tags: N-terminal GST; dsDNA, one strand shown
# Summary of the method: as §1
# Sequence of CRX (O43186 whole entry): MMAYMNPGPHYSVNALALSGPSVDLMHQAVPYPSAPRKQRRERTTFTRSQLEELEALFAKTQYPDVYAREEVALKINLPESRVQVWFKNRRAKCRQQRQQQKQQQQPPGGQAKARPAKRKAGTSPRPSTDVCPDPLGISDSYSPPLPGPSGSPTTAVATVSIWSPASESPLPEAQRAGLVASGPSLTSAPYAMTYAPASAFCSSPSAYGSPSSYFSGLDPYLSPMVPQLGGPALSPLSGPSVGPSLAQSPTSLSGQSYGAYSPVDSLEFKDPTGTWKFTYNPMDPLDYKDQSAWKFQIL
# Sequence of ETV1 (P50549 whole entry): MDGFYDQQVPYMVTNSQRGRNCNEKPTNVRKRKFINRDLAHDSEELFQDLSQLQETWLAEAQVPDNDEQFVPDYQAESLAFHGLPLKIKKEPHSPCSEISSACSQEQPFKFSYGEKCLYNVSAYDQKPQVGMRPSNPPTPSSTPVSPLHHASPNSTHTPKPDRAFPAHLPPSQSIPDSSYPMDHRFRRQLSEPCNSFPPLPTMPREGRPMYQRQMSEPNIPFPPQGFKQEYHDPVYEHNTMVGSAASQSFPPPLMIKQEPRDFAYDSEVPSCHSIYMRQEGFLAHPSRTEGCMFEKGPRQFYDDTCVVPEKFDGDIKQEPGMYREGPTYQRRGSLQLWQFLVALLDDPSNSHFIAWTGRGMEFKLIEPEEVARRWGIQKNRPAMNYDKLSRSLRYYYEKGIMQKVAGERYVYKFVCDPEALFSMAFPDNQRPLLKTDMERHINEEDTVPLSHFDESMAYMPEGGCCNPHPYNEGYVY
# Sequence of ELF1 (P32519 whole entry): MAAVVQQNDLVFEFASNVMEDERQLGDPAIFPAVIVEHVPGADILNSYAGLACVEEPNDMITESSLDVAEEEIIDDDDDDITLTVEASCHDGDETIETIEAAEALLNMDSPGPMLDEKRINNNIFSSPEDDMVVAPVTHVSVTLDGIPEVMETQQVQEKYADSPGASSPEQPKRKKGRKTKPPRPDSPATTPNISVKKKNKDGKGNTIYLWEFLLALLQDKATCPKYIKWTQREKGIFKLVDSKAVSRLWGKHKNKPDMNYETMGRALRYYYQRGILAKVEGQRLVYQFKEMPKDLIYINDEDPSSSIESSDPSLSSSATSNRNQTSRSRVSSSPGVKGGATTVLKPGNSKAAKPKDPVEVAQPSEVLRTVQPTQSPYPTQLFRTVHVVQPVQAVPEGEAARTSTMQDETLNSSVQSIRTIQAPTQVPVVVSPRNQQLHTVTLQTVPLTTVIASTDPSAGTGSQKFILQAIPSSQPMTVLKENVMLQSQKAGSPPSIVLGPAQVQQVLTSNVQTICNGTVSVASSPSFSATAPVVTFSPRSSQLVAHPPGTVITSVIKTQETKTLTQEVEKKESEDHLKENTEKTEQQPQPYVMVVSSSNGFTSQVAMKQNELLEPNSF
# Sequence of ETV5 (P41161 whole entry): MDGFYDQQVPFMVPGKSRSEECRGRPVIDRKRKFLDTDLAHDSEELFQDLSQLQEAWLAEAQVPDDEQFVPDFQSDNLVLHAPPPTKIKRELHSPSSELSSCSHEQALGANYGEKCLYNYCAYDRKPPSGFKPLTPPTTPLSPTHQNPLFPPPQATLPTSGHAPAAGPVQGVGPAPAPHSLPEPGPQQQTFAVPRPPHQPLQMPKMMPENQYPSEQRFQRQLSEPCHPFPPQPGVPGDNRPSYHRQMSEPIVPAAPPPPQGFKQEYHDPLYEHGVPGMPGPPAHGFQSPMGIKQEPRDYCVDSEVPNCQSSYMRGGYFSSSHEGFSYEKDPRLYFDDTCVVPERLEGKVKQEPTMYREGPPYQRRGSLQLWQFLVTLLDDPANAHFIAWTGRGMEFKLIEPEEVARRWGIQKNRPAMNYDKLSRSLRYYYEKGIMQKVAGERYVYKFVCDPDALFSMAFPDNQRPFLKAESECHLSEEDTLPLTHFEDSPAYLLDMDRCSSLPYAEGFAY
# Sequence of ELF4 (Q99607 whole entry): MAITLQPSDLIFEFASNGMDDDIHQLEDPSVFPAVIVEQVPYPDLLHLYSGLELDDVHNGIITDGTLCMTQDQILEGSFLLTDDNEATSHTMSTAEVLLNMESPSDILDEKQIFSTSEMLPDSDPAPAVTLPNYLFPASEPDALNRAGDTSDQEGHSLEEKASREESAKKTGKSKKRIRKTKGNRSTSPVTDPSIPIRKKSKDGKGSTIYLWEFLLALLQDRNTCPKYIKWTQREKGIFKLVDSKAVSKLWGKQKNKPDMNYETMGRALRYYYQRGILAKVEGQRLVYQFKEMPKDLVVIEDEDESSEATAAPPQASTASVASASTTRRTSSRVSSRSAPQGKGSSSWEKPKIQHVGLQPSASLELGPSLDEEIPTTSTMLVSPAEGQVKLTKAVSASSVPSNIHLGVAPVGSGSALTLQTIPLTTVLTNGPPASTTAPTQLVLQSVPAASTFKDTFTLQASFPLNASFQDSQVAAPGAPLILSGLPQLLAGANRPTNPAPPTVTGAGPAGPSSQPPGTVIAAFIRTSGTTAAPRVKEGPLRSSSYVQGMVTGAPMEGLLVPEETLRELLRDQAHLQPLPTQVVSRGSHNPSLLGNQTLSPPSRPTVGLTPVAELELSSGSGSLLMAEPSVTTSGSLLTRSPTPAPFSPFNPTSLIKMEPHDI
# Sequence of SPIB (Q01892 whole entry): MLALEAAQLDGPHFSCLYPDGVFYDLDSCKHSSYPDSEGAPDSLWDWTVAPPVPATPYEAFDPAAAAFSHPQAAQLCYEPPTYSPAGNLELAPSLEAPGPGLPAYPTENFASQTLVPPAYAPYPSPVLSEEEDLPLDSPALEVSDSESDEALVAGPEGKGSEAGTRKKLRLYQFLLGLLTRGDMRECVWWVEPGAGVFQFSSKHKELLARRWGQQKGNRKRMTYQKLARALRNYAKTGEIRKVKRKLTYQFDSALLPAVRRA
# Sequence of HSF1 (Q00613 whole entry): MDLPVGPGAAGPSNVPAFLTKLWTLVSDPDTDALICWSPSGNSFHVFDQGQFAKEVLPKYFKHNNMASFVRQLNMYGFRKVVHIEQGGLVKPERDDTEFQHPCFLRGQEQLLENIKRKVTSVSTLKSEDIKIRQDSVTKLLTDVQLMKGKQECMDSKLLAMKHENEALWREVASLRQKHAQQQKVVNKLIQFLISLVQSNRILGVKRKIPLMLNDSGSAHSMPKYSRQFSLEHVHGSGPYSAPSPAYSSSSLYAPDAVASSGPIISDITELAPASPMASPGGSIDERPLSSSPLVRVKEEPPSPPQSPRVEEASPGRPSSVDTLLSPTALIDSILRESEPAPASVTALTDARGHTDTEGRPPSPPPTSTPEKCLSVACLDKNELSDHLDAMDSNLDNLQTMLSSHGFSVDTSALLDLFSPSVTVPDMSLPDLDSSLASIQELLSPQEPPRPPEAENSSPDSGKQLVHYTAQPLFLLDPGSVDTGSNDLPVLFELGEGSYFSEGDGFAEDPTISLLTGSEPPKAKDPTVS
sequence,measurement,setting,value
ATCTCT,binding signal,FLI1,"1.29 fold enrichment (6-mer frequency, TF over GST control)"
same,binding signal,ELK1,"1.24 fold enrichment (6-mer frequency, TF over GST control)"
same,binding signal,GABPA,"1.33 fold enrichment (6-mer frequency, TF over GST control)"
same,binding signal,ERG,"1.17 fold enrichment (6-mer frequency, TF over GST control)"
same,binding signal,ELF1,"1.29 fold enrichment (6-mer frequency, TF over GST control)"
same,binding signal,EHF,"1.49 fold enrichment (6-mer frequency, TF over GST control)"
same,binding signal,SPI1,"1.27 fold enrichment (6-mer frequency, TF over GST control)"
same,binding signal,SPIB,"1.36 fold enrichment (6-mer frequency, TF over GST control)"
same,binding signal,ELK3,"1.3 fold enrichment (6-mer frequency, TF over GST control)"
same,binding signal,FEV,"1.29 fold enrichment (6-mer frequency, TF over GST control)"
same,binding signal,ETV5,"1.29 fold enrichment (6-mer frequency, TF over GST control)"
same,binding signal,HSF1,"1.63 fold enrichment (6-mer frequency, TF over GST control)"
same,binding signal,SPIC,"1.45 fold enrichment (6-mer frequency, TF over GST control)"
same,binding signal,ELF4,"1.26 fold enrichment (6-mer frequency, TF over GST control)"
same,binding signal,ELK4,"1.44 fold enrichment (6-mer frequency, TF over GST control)"
same,binding signal,ETV2,"1.33 fold enrichment (6-mer frequency, TF over GST control)"
same,binding signal,ELF3,"1.26 fold enrichment (6-mer frequency, TF over GST control)"
same,binding signal,CRX,"1.85 fold enrichment (6-mer frequency, TF over GST control)"
same,binding signal,ETV1,"1.23 fold enrichment (6-mer frequency, TF over GST control)"
